We go through 24 compounds from publication PMC4336329 (PLoS ONE, 2015).

About 14,000 (4.5%) of roughly 310,000 compounds showed an effect of 50% or more. Effects have a minus sign here. This is one part of a sample in which strong results are shown more often than they occur.
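Also: peak tail current of the secondary pulse compared with the same well before compound.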

Chain of human ether-à-go-go-related gene (hERG) potassium channel (Q12809 whole entry, looked up): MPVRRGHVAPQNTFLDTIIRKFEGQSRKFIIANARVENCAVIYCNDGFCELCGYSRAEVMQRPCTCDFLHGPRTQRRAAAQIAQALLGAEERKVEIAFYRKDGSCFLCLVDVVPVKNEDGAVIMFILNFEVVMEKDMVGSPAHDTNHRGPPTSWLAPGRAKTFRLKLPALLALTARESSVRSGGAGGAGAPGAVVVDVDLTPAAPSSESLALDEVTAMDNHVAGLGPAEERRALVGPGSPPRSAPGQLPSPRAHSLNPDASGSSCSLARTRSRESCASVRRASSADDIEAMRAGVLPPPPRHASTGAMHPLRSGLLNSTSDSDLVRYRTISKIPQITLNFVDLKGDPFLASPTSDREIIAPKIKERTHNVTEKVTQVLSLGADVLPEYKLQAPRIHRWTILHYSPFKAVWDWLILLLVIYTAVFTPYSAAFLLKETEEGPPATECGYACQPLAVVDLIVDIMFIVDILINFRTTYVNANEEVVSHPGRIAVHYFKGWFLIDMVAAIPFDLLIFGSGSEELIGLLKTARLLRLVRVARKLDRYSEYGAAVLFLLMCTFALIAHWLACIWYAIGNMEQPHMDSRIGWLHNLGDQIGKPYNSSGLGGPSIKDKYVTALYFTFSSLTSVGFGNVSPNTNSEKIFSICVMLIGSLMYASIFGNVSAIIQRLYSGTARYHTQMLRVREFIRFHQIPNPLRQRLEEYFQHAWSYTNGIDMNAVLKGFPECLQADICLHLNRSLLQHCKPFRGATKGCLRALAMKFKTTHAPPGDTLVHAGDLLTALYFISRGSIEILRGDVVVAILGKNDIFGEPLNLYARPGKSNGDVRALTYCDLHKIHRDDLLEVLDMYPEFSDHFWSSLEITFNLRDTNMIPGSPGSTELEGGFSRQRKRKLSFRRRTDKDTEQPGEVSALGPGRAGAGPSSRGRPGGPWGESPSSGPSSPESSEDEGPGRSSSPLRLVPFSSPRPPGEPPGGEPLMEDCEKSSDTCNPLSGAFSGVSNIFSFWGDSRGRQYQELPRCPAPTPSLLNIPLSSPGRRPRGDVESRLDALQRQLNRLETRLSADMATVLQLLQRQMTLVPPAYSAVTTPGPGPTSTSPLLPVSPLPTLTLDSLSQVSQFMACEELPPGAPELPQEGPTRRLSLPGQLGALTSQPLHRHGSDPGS

The test has as its target human ether-à-go-go-related gene (hERG) potassium channel (human, UniProt Q12809). Nature of the test: primary screen, population patch clamp on CHO cells stably expressing hERG; higher = less effect of the substance.
For the compound `Clc1ccccc1-c1nn2c(-c3ccncc3)nnc2s1`, the “hERG current change (%, negative = inhibition) at 10uM” value was -7.89%. Then `O=C(c1cccc(-c2ccco2)c1)N1CCCC(N2CCN(c3ccc(F)cc3)CC2)C1` (stereo not drawn), with -78.5%. As to `CCCC(c1nnnn1C(C)(C)CC)N1CCN(C2CCCC2)CC1.Cl` (stereo not drawn), the “hERG current change (%, negative = inhibition) at 10uM” value is -35.3%. The result for `COc1ccc(CNc2cccc(C)n2)c(O)c1` reads -3.24%; that for `CC(C(=O)N1CCN(c2ccc([N+](=O)[O-])cc2)CC1)N1C(=O)C2CC=CCC2C1=O` (stereo not drawn), -72.2%; that for `Cn1c(SCC(=O)Nc2ccc3c(c2)OCCO3)nnc1-c1ccco1`, 8.89%. Then `CCCc1cc(NCC2CCCO2)n2c(nc3ccccc32)c1C#N` (stereo not drawn), with -66.5%.

With `O=C(COC(=O)Cc1ccc(-c2ccccc2)cc1)NCc1ccccc1`, the “hERG current change (%, negative = inhibition) at 10uM” value came out at 20.8%. Consider `COc1ccccc1C(=O)NCC(=O)NCCC(c1ccccc1)c1ccccc1`, for which the “hERG current change (%, negative = inhibition) at 10uM” value is recorded as -64.4%. The result for `CCCCN(Cc1ccccc1)C(=O)CCN1C(=O)C2C3C=CC(C3)C2C1=O` (stereo not drawn) reads 1.48%; that for `Cc1c(Cc2ccccc2)c(=O)oc2cc(OCC(=O)N3CCC(C(=O)O)CC3)ccc12`, 6.24%.

`CC1(C)Cc2c(cnn2-c2ccccc2)C(NC(=O)c2ccc[n+]([O-])c2)C1` (stereo not drawn): the “hERG current change (%, negative = inhibition) at 10uM” value is recorded as 2.3%.

As for `O=C(N/N=C\c1ccc(CNS(=O)(=O)c2ccccc2)o1)C(=O)Nc1ccc(F)cc1`, the “hERG current change (%, negative = inhibition) at 10uM” value is on record as -22.3%. The result for `COc1ccc(NC(=O)c2ccccc2Cl)cc1NC(=O)CN1CCOCC1` reads -5.99%. The result for `Cc1nonc1NC(=O)OC1CCCCC1` reads 1.97%; that for `COCc1c(C(=O)Nc2ccc3nc(N4CCOCC4)sc3c2)oc2ccccc12`, -31.2%; that for `COc1cc(NC(=O)CC(C)n2ccnc2)cc(OC)c1` (stereo not drawn), 10.7%. Then `Cc1ccc(NC(=O)c2cn(CCC#N)nc2-c2ccc3c(c2)OCCO3)c([N+](=O)[O-])c1`, with -33.9%; and `CCOc1ccc(/C=N/OCC(=O)NCc2ccco2)cc1`, with -12.9%; and `O=C(CN1CCN(c2ccccc2)CC1)Nc1ccc(F)cc1`, with -39.7%.

As for `COc1ccccc1-c1coc2c(CN3CCOCC3)c(O)ccc2c1=O`, the “hERG current change (%, negative = inhibition) at 10uM” value came out at 8.17%.

In the case of `COc1ccc(CN(C(=O)CN2C(=O)c3ccccc3S2(=O)=O)C(C(=O)NCC2CCCO2)c2ccncc2)cc1` (stereo not drawn), the “hERG current change (%, negative = inhibition) at 10uM” value is recorded as -10.3%.

For the compound `CC(C)n1c(N2CCN(C(=O)NCc3ccccc3)CC2)nc2ccccc21`, the “hERG current change (%, negative = inhibition) at 10uM” value is given as -59.2%. Consider `O=C(Cc1ncn[nH]1)NCCc1ccccc1`, for which the “hERG current change (%, negative = inhibition) at 10uM” value is on record as -3.77%.
